CYP2C9 activ = activators of human CYP2C9; recombinant CYP2C9, luciferin-H conversion, luminescence; hits give high values; factor 1 = untreated enzyme, 0 = blocked; AID 1024; actives 1.4% (n = 96,000); P11712; activation factor at 5 µM;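 active = activation factor of 2 or more for CYP2C9 at a 5 µM dose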;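 also: 0 = sulfaphenazole-blocked wells and 1 = vehicle-only wells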
CYP2C19 activ = cytochrome P450 2C19 (human) activation; 96,000 tested, under 10 active; P33261; recombinant CYP2C19, luciferin-H EGE luminescence; hits give high values; 0 = fully inhibited enzyme, 1 = untreated enzyme; activation factor at 5 µM;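 active = activation factor of at least 2 at 5 µM in the primary screen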;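 also: 0 = wells with 2.5 mM tranylcypromine and 1 = vehicle-only wells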
Target sequence (P33261 whole entry, looked up): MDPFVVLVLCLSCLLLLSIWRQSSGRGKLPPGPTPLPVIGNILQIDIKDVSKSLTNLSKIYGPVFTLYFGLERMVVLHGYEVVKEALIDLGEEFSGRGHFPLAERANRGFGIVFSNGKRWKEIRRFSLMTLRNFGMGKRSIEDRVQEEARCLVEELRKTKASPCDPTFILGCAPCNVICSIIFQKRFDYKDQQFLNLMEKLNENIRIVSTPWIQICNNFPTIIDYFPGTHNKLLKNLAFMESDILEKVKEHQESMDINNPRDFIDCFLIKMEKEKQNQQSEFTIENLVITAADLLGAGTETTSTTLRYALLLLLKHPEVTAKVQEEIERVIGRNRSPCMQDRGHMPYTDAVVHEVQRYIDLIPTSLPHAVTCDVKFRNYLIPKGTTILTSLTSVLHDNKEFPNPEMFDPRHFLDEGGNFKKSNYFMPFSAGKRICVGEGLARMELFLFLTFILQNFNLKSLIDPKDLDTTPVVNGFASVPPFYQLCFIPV
CYP2C9 inhib = blocks human cytochrome P450 2C9; P11712; actives 20% (n = 96,000); AID 777; inhibition, % at 5 µM; CYP2C9 Supersomes, luciferin-H conversion, luminescence;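 active = blocking of liver enzyme CYP2C9 beyond about 50% at 5 µM, limit read from the data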
PTK2B oligo ant = blocks oligomerization of human Pyk2 in cells | Q14289 | Q293 cells, Pyk2 FERM NanoBiT luminescence; hits give low values | z-score (the deposit names both 25 µM and 10 µM) | actives 0.83% (n = 99,000) | AID 1347419;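 active = Z-score of -3 or lower, scaled per plate to the spread of control and sample wells; inactive = z-score above -3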;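 also: negative z-score means lost luminescence so less FERM oligomerization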
CYP2C19 inh = human CYP2C19 inhibition. P33261. CYP2C19 Supersomes, luciferin-H EGE luminescence, 30 min. inhibition, % at 5 µM. actives 21% (n = 96,000). AID 778;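 active = CYP2C19 inhibition above a set limit at 5 µM in the primary screen, cut at about 50% in these data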;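 also: plate controls were negative control wells for no effect and 2.5 mM tranylcypromine positive control for full effect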
* = called active by the depositor; . = no result shown. A selection: hits, their analogues and other compounds. The true share with any hit is near 28%.

SMILES	CYP2C9 activ	CYP2C19 activ	CYP2C9 inhib	PTK2B oligo ant	CYP2C19 inh
CCC(Sc1nc2ccc(N)cc2s1)C(=O)Nc1nccs1 (stereo not drawn)	0.4	0.2	62*	-0.6	77*
O=S(=O)(c1ccccc1)c1nc(-c2ccco2)oc1NCCCn1ccnc1	0	0	99*	0.56	100*
Cc1onc(-c2ccccc2Cl)c1C(=O)Nc1ccc(OCC(=O)N2CCOCC2)cc1	.	.	.	0.83	.
O=C(c1ccccc1)C1CCc2occc2C1=O (stereo not drawn)	0.9	0.8	6	0.27	24
COC(=O)c1ccc(NC(=O)CSc2nnc(C(C)NC(=O)c3ccccc3Cl)n2C)cc1 (stereo not drawn)	0.9	1.1	8	0.66	-8
CCOC(=O)C1CCN(C(c2cc3ccc(C)cc3[nH]c2=O)c2nnnn2C2CCCCC2)CC1 (stereo not drawn)	0.2	0.2	84*	1.2	79*
CCCOC(=O)CSC1=C(C#N)C(c2ccccc2OC)C(C#N)C(=O)N1 (stereo not drawn)	0.6	0.6	42	0.19	38
CCc1ccc(C2N(c3ccc(OC)cc3)C(=O)C3CCCN32)cc1 (stereo not drawn)	0.2	0.7	76*	.	33
COCCNCC(=O)C12CC3CC(CC(C3)C1)C2	1.1	0.8	-8	0.84	25
CCSc1ncc(Cl)c(C(=O)Nc2sc3c(c2C(=O)NCc2cccnc2)CCCC3)n1	0.9	1	11	-0.26	4
COc1ccc(-n2ccnc2SCC(=O)Nc2ccc(OC)cc2OC)cc1	0.7	0.1	27	2.6	92*
CCc1nnc(NC(=O)CCN2C(=O)CCC2=O)s1	1.1	1.1	-13	0.06	-11
Cc1cccc2cc(CN(CCN(C)C)C(=S)Nc3ccccc3)c(=O)[nH]c12	.	.	.	-0.69	.
CCOc1cccc2sc(=NC(=O)c3ccc(S(=O)(=O)N4CCOCC4)cc3)n(C)c12	0.4	0.7	56*	-0.17	32
Cn1c(SCC(=O)Nc2ccccc2F)nnc1-c1ccc(S(=O)(=O)N2CCOCC2)cc1	1	1	1	0.27	1
Cc1cccc(C(=O)Nc2nc(C)c(C(=O)Nc3ccc4c(c3)CCC4)s2)c1	0.4	0.8	58*	-2.2	24
O=C(O)CCC(=O)N1CCc2cc(S(=O)(=O)N(CCc3ccccc3)Cc3ccccc3)ccc21	0.9	1	12	-1.1	0
O=C(COc1ccc(S(=O)(=O)N2CCCC2)cc1Cl)NCc1ccc2c(c1)OCO2	0.5	0.8	46	1.5	16
COc1ccc(S(=O)(=O)N2CCN(c3nc4ccccc4nc3-n3nc(C)cc3C)CC2)cc1	0.4	0.9	59*	.	14
NC(=O)c1c(-c2cccs2)csc1N	0.9	1.1	6	.	-9
COc1cccc(C2NC(=O)NC(O)(C(F)(F)F)C2C(=O)c2cccnc2)c1OC (stereo not drawn)	0.5	0.1	49	0.1	92*
O=C(Nc1cnc2ccccc2c1)C1COc2ccccc2O1 (stereo not drawn)	0.5	0.1	54*	-0.28	90*
CN(CC1CCCO1)S(=O)(=O)c1ccc(C(=O)Nc2nc(-c3ccccn3)cs2)cc1 (stereo not drawn)	0.7	0.9	26	.	13
Cn1c(C(=O)NCC2CCCO2)cc2oc3ccccc3c21 (stereo not drawn)	0.2	0.3	81*	-0.19	72*
COC(=O)NC(NC(=S)Nc1ccc([N+](=O)[O-])cc1)C(Cl)(Cl)Cl (stereo not drawn)	.	.	.	-1.2	.
SMILES	CYP2C9 activ	CYP2C19 activ	CYP2C9 inhib	PTK2B oligo ant	CYP2C19 inh
Cc1cc2c(=O)n(Cc3ccco3)c(SCC(=O)c3ccc(Cl)s3)nc2s1	0.2	0.4	76*	0.21	57*
Cc1nn(-c2ccccc2)c2c1C(c1ccncc1)C(C#N)=C(N)O2 (stereo not drawn)	0.3	0.4	66*	-0.06	59*
O=C(Nc1ccccc1)NC1CS(=O)(=O)CC1O (stereo not drawn)	1.1	1.2	-13	2.1	-17
O=C(c1cc(C2CC2)nc2ccc(Br)cc12)N1N=C(C(F)F)CC1(O)C(F)F (stereo not drawn)	.	.	.	-3.3*	.
O=C(CSc1ccc2ccccc2n1)N1CCC(c2noc3ccc(F)cc23)CC1	.	.	.	-0.51	.
O=C(Cn1[nH]c(=O)c2ccccc2c1=O)Nc1ccc(-c2nnc3n2CCCCC3)cc1	0.8	1	19	0.71	2
O=c1c2cnn(-c3ccc(F)cc3)c2ncn1Cc1cccnc1	0.8	0.5	18	1.2	50*
O=C1CC(c2ccccc2)CN1C(=O)c1ccccc1 (stereo not drawn)	1.1	0.5	-10	0.39	52*

High-throughput results deposited in PubChem by Sanford-Burnham Center for Chemical Genomics.
